Reference: the supplement of paper PMC13380429

What was measured:
[1] = system: Vero E6 infected with SARS-CoV-2; assay: morphology score (similarity to uninfected cells); higher = more like uninfected cells; conditions: 24 h
[2] = system: Vero E6 infected with SARS-CoV-2; assay: SARS-CoV-2 infection rate relative to infected DMSO; higher = more infection, active = 60 or less; conditions: 24 h

Row | Compound | morphology score [1] | SARS-CoV-2 infection rate [2]
1 | CCCCCCCC/C=C/C(=O)O [trans-2-undecenoic-acid] (10 µM) | 0.204 | 112% (inactive)
2 | COc1cc(Nc2ncc3c(n2)-c2ccc(Cl)cc2C(c2c(F)cccc2OC)=NC3)ccc1C(=O)O [alisertib] (0.833333 µM) | 0.272 | 112% (inactive)
3 | COc1ccccc1C(=O)Nc1cccc(NC(=O)c2cccc(C)c2)c1 (10 µM) | 0.257 | 96.5% (inactive)
4 | Cc1noc(NS(=O)(=O)c2ccc(N)cc2)c1C [sulfafurazole] (10 µM) | 0.1 | 100% (inactive)
5 | O=C1c2ccccc2-c2n[nH]c3cccc1c23 [pyrazolanthrone] (10 µM) | 0.0961 | 106% (inactive)
6 | COc1ccc(Cl)cc1[C@]1(F)C(=O)Nc2cc(C(F)(F)F)ccc21 [flindokalner] (10 µM) | 0.165 | 99.5% (inactive)
7 | O=C(NCCO)c1cccc(-c2cc(Nc3ccc(OC(F)(F)F)cc3)ncn2)c1 (10 µM) | -0.0129 | 98.5% (inactive)
8 | CCC(N)C(O)c1ccc(O)c(O)c1 (stereo not drawn) [ethylnorepinephrine] (10 µM) | -0.108 | 106% (inactive)
9 | CCN[C@H]1CN(CCCOC)S(=O)(=O)c2sc(S(N)(=O)=O)cc21 [brinzolamide] (10 µM) | 0.267 | 69% (inactive)
10 | CC(=O)Nc1cccc2c1c(Sc1ccc(Cl)cc1)c(C)n2CC(=O)O (10 µM) | 0.187 | 97% (inactive)
11 | CC(N)Cc1c[nH]c2ccc(OCc3cccs3)cc12 (stereo not drawn) (10 µM) | 0.0586 | 90% (inactive)
12 | O=P1(N(CCCl)CCCl)NCCCO1 (stereo not drawn) [cyclophosphamide] (10 µM) | 0.0658 | 97.5% (inactive)
13 | Cc1ncc(CSSCc2cnc(C)c(O)c2CO)c(CO)c1O [pyritinol] (10 µM) | 0.0152 | 100% (inactive)
14 | CSc1ccc2c(c1)N(CCC1CCCCN1C)c1ccccc1S2 (stereo not drawn) [thioridazine] (0.833333 µM) | 0.304 | 109% (inactive)
15 | CC(=O)[C@@]12O[C@](C)(c3ccccc3)O[C@@H]1C[C@H]1[C@@H]3CCC4=CC(=O)CC[C@]4(C)[C@H]3CC[C@@]12C [algestone-acetophenide] (10 µM) | 0.363 | 88.5% (inactive)
16 | COC(=O)c1ccc2c(c1)nc(NC(=O)c1ccccc1)n2CCCc1ccccc1 (10 µM) | 0.0334 | 94.5% (inactive)
17 | CC(=O)O[C@H]1CC[C@@]2(C)C(=CC[C@@H]3[C@@H]2CC[C@]2(C)C(=O)CC[C@@H]32)C1 [prasterone-acetate] (10 µM) | -0.259 | 110% (inactive)
18 | CN1CCN(c2c(F)cc3c(=O)c(C(=O)O)cn(CCF)c3c2F)CC1 [fleroxacin] (10 µM) | -0.043 | 115% (inactive)
19 | N#CCC1(n2cc(-c3ncnc4[nH]ccc34)cn2)CN(C2CCN(C(=O)c3ccnc(C(F)(F)F)c3F)CC2)C1 [itacitinib] (10 µM) | 0.22 | 97.5% (inactive)
20 | CCCC[C@H]1OC(=O)c2ccccc21 [butylphthalide] (10 µM) | -0.108 | 102% (inactive)
21 | COC(=O)/C=C/C(=O)OCCN1C(=O)CCC1=O [diroximel-fumarate] (10 µM) | 0.0691 | 101% (inactive)
22 | Cc1cc(C)c(S(=O)(=O)n2cc(C)cc2C)c(C)c1 (10 µM) | 0.0664 | 102% (inactive)

Row | Compound | morphology score [1] | SARS-CoV-2 infection rate [2]
23 | CO[C@@]1(NC(=O)C(C(=O)O)c2ccc(O)cc2)C(=O)N2C(C(=O)O)=C(CSc3nnnn3C)CO[C@@H]21 (stereo partly drawn) [moxalactam] (10 µM) | -0.0497 | 110% (inactive)
24 | [NH-]c1c[n+](N2CCOCC2)no1 [linsidomine] (10 µM) | -0.0679 | 117% (inactive)
25 | CC(C)NC[C@@H](O)COc1ccc(CC(N)=O)cc1 (racemic) [atenolol-(+/-)] (10 µM) | 0.0556 | 108% (inactive)
26 | CCCCC1CCC(c2nc(-c3ccncc3)no2)CC1 (stereo not drawn) (10 µM) | -0.00672 | 104% (inactive)
27 | Cc1ccc(NC(=O)c2ccc(CN3CCN(C)CC3)cc2)cc1Nc1nc(-c2cccnc2)cs1 [masitinib] (10 µM) | 0.757 | 43% (active)
28 | Cc1nccn1CC1CCc2c(c3ccccc3n2C)C1=O (stereo not drawn) [ondansetron] (10 µM) | 0.253 | 90% (inactive)
29 | CN1CC[C@@H]2CN3CCc4cccc(c43)[C@@H]2C1 (10 µM) | -0.0541 | 108% (inactive)
30 | NCCCCCc1c[nH]cn1 [impentamine] (10 µM) | 0.128 | 92.5% (inactive)
31 | CC(C)C[C@H](NC(=O)[C@@H]1CCCN1)C(=O)NCC(N)=O [prolylleucylglycinamide] (10 µM) | 0.103 | 99% (inactive)
32 | Cc1cc(OCc2nnc(SC3CCCC3)n2-c2cccnc2)ccc1-c1ccc(S(C)(=O)=O)cc1 (0.833333 µM) | 0.0612 | 100% (inactive)
33 | C[C@H]1CO[C@@H]2Cn3cc(C(=O)NCc4ccc(F)cc4F)c(=O)c(O)c3C(=O)N12 (10 µM) | -0.00851 | 108% (inactive)
34 | Cc1ccc(S(=O)(=O)n2c(N)nc3ccccc32)cc1 (10 µM) | -0.0202 | 108% (inactive)
35 | Cc1cc(OCc2nc(-c3ccccc3Cl)cs2)ccc1OCC(=O)O [GPR120-modulator-1] (10 µM) | -0.0706 | 100% (inactive)
36 | O=C1O[C@H]([C@@H](O)CO)C(O)=C1O (10 µM) | 0.1 | 111% (inactive)
37 | N[C@@H](C(=O)O)c1ccc(C(=O)O)c(O)c1 (racemic) [4-carboxy-3-hydroxyphenylglycine-(RS)] (10 µM) | 0.126 | 101% (inactive)
38 | CNCC(O)c1ccc(OC(=O)C(C)(C)C)c(OC(=O)C(C)(C)C)c1 (stereo not drawn) [dipivefrine] (10 µM) | 0.127 | 89.5% (inactive)
39 | O=C(O)CCC(=O)C(=O)O [2-oxoglutaric-acid] (10 µM) | -0.135 | 110% (inactive)
40 | COc1cc2c(cc1OC)-c1cc3ccc(OC)c(OC)c3c[n+]1CC2 [palmatine-chloride] (10 µM) | 0.189 | 92% (inactive)
41 | CC(C)n1cnc2c(C(=O)N[C@H]3CN4CCC3CC4)cc(Cl)cc21 (10 µM) | 0.38 | 85% (inactive)
42 | C[C@@H](O)[C@H]1C(=O)N2C(C(=O)O)=C(S[C@@H]3CN[C@H](C(=O)Nc4cccc(C(=O)O)c4)C3)[C@H](C)[C@H]12 [ertapenem] (10 µM) | 0.126 | 106% (inactive)
43 | O=C(Nc1ccc(-c2ccnc(Nc3ccc(N4CCOCC4)cc3)n2)cc1)C1CCCN1 (stereo not drawn) (10 µM) | 0.607 | 73.5% (inactive)
44 | O=C1CC[C@@](c2ccccc2)(C2CCN(Cc3ccc(I)cc3)CC2)C(=O)N1 [iododexetimide] (10 µM) | -0.0136 | 100% (inactive)

Row | Compound | morphology score [1] | SARS-CoV-2 infection rate [2]
45 | C=CCn1c(=O)c2cnc(Nc3ccc(N4CCN(C)CC4)cc3)nc2n1-c1cccc(C(C)(C)O)n1 (10 µM) | -0.0169 | 96% (inactive)
46 | CCC(c1ccccc1)c1c(O)c2ccccc2oc1=O (stereo not drawn) [phenprocoumon] (10 µM) | 0.0901 | 102% (inactive)
47 | CCC1(C)CC(=O)NC(=O)C1 [bemegride] (10 µM) | 0.0851 | 95.5% (inactive)
48 | O=[N+]([O-])c1ccc(O)c([N+](=O)[O-])c1 [2,4-dinitrophenol] (10 µM) | 0.0596 | 97.5% (inactive)
49 | Cc1cn([C@@H]2C[C@@H](O)[C@H](CO)O2)c(=O)[nH]c1=O [telbivudine] (10 µM) | -0.036 | 118% (inactive)
50 | O=C(COc1cccc2c(=O)[nH]ccc12)c1ccccc1 (10 µM) | 0.0752 | 87% (inactive)
51 | CC1(C)CCC[C@]2(C)[C@H]3CC(=O)O[C@]3(C)CC[C@@H]12 [Sclareolide (Norambreinolide)] (10 µM) | 0.184 | 106% (inactive)
52 | Cn1c(=O)c2[nH]cnc2n(C)c1=O [aminophylline] (10 µM) | 0.187 | 95% (inactive)
53 | Cc1nccc2[nH]c(=O)ccc12 [medorinone] (10 µM) | 0.145 | 96.5% (inactive)
54 | C=C[C@](C)(O)CC[C@@H]1[C@@]2(C)CCCC(C)(C)[C@@H]2CC[C@@]1(C)O [sclareol] (10 µM) | 0.142 | 95.5% (inactive)
55 | COc1ccc2[nH]c(I)c(CCNC(C)=O)c2c1 [2-iodomelatonin] (10 µM) | 0.0455 | 88% (inactive)
56 | CC(=O)OCC(CCn1cnc2cnc(N)nc21)COC(C)=O [famciclovir] (10 µM) | 0.139 | 102% (inactive)
57 | O=C(Nc1ccccc1)c1ccccc1O [salicylanilide] (10 µM) | -0.148 | 110% (inactive)
58 | CCn1c(-c2nonc2N)nc2cncc(CNC3CCNCC3)c21 (10 µM) | 0.371 | 106% (inactive)
59 | Cc1cnc(NC(=O)Nc2cc(Br)c(C)cc2OC[C@@H]2CNCCO2)cn1 (0.833333 µM) | 0.0474 | 111% (inactive)
60 | CNC(=O)c1cc(Oc2ccc(NC(=O)Nc3cc(C(C)(C)C)nn3-c3ccc4ncccc4c3)c(F)c2)ccn1 [rebastinib] (0.833333 µM) | 0.567 | 106% (inactive)
61 | CO/N=C(\C(=O)N[C@@H]1C(=O)N2C(C(=O)O)=C(CSC(=O)c3ccco3)CS[C@H]12)c1csc(N)n1 (10 µM) | 0.156 | 104% (inactive)
62 | O=C1CC[C@@H](C(=O)N2CSC[C@H]2C(=O)O)N1 [pidotimod] (10 µM) | -0.145 | 116% (inactive)
63 | c1ccc2cc(C3=NCCN3)ncc2c1 (10 µM) | 0.119 | 102% (inactive)
64 | O=C1CCc2cc(OCCCCc3nnnn3C3CCCCC3)ccc2N1 [cilostazol] (10 µM) | -0.112 | 110% (inactive)
